According to PubChem BioAssay (Tox21):
A number with no mark means an inactive call. Records with an inconclusive call do not appear. A call without a number means that no potency is given here. Calls of active or inactive are those of the source. Unless noted, calls come from the whole dose curve; as a rule, active = well fitted curve in the direction sought with a large enough effect in the repeat runs; inconclusive = weak or mixed curves; inactive = no such curve, though single readings can be large; an effect the other way counts as inactive or inconclusive.

Columns and labels:
[1] = qHTS assay to identify small molecule agonists of the estrogen receptor alpha (ER-alpha) signaling pathway in the presence of an antagonist - cell viability counter screen (AID 1259386);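 note: series mostly up to about 92 µM; cells exposed to compounds for 22 h at 37 °C before the viability read; nearly all actives have a fitted effect of over 30% in size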
In short: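 Cytotoxicity was measured in parallel with the ERE-luciferase agonist screen, in the same wells. The cells were VM7Luc4E2, which endogenously express ER-alpha, and treatment was with compounds plus 10.0nM ICI-182,780 for 22hr.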

[2] = molecular target: Progesterone receptor (Homo sapiens) (UniProt P06401); test: qHTS assay to identify small molecule agonists of the progesterone receptor (PR) signaling pathway (AID 1346784; calls by dose curve; note: nearly all actives have a fitted effect of over 30% in size)
In short: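 PR-UAS-bla HEK 293T cells carrying a UAS-driven beta-lactamase reporter were seeded in medium with 2% charcoal-stripped FBS, preincubated 6 hr at 37C, then exposed to compounds in DMSO for 16 hr; agonism was read by LiveBLAzer B/G FRET fluorescence.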

[3] = molecular target: Progesterone receptor (Homo sapiens) (UniProt P06401); test: qHTS assay to identify small molecule antagonists of the progesterone receptor (PR) signaling pathway (AID 1346795; active = well fitted inhibition curve with a large enough effect in the signal ratio in the repeat runs, not every such curve was filed as active; the % refers to the signal ratio)
In short: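 PR-UAS-bla HEK293T cells carrying a UAS-driven beta-lactamase reporter were plated in medium with 2% charcoal-stripped FBS and rested 6 hr at 37C. Compounds were added with 1 nM R5020 (final) for 16 hr, then FRET substrate loaded 2 hr at room temperature.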

[4] = qHTS assay to identify small molecule agonists of the progesterone receptor (PR) signaling pathway - cell viability counter screen (AID 1346799; calls by dose curve; note: nearly all actives have a fitted effect of over 45% in size)
In short: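 PR-UAS-bla HEK293T cells, 3,000 per well in medium with 2% charcoal-stripped FBS, were preincubated 6 hr at 37C, then exposed to compounds for 16 hr; viability was read as CellTiter-Glo luminescence after 30 min at room temperature.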

[5] = qHTS assay to identify small molecule antagonists of the TGF-beta/Smad signaling pathway - cell viability counter screen (AID 1346824); note: nearly all actives have a fitted effect of over 50% in size
In short: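 Cytotoxicity counter-screen run in the same wells as the beta-lactamase Smad reporter read: CellTiter-Glo luminescence after 30 min at room temperature. HEK 293T SBE-bla cells had 5 hr compound exposure at 37 C with TGF-beta1 (0.25 ng/mL stock).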

[6] = qHTS assay to identify small molecule agonists of the TGF-beta/Smad signaling pathway - cell viability counter screen (AID 1346829); note: top concentration of the series differs between compounds; nearly all actives have a fitted effect of over 45% in size
In short: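 CellTiter-Glo luminescence readout; SBE-bla HEK 293T cells, overnight plating, compound 5 hr at 37 C/5% CO2, then bla substrate 2 hr RT, then CellTiter-Glo 30 min RT.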

[7] = qHTS assay to identify small molecule agonists of the TGF-beta/Smad signaling pathway (AID 1346859; active = well fitted activation curve with a large enough effect in the signal ratio in the repeat runs, not every such curve was filed as active; the % refers to the signal ratio; note: series mostly up to about 77 µM)
In short: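 HEK 293T cells stably carrying a beta-lactamase reporter driven by the Smad binding element were seeded overnight, exposed to DMSO-dissolved compounds for 5 hr at 37 C, 5% CO2, then loaded with FRET substrate for 2 hr at room temperature.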

[8] = Human pregnane X receptor (PXR) small molecule agonists, qHTS cell viability counter screen (AID 1346977); note: nearly all actives have a fitted effect of over 50% in size
In short: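 PXR-Luc HepG2 cells in medium with 5% charcoal-stripped FBS were pre-incubated 5hr, then exposed to compounds for 24hr at 37C. Viability was read in the same wells by CellTiter-Fluor fluorescence, reagent added after 23hr with a 1hr incubation.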

[9] = Caspase-3/7 induction in HepG2 cells by small molecules, qHTS assay (AID 1346978); note: nearly all actives have a fitted effect of over 15% in size
In short: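 Caspase-3/7 induction was measured by Caspase-Glo 3/7 luminescence (30 min, room temperature) after a 17 hr compound exposure of wild-type HepG2 cells seeded at 2,000 per well and pre-incubated 5 hr.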

[10] = Caspase-3/7 induction in CHO-K1 cells by small molecules, qHTS cell viability counter screen (AID 1346979); note: nearly all actives have a fitted effect of over 35% in size
In short: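 Wild-type CHO-K1 cells were seeded at 1,500 per well, rested 5hr at 37 C, then exposed to compounds in DMSO. After 16hr, CellTiter-Fluor reagent was added and fluorescence read 1hr later as the viability measure.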

[11] = Caspase-3/7 induction in CHO-K1 cells by small molecules, qHTS assay (AID 1346980); note: nearly all actives have a fitted effect of over 15% in size
In short: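 Luminescent Caspase-Glo 3/7 read (30min, room temperature) quantified apoptosis induction. Cells were wild-type CHO-K1, treated with compound for 17hr at 37 C and 5% CO2.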

[12] = Caspase-3/7 induction in HepG2 cells by small molecules, qHTS cell viability counter screen (AID 1346981); note: series mostly up to about 92 µM; nearly all actives have a fitted effect of over 30% in size
In short: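 Cell viability is measured as a cytotoxicity counter screen alongside the Caspase-Glo 3/7 readout in identical wells. Wild-type HepG2 cells are treated with test compounds for 16 hr at 37 C before CellTiter-Fluor addition and a 1-hr incubation.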

[13] = molecular target: Nuclear receptor subfamily 1 group I member 2 (Homo sapiens) (UniProt O75469); test: Human pregnane X receptor (PXR) small molecule agonists, qHTS assay (AID 1346982); note: nearly all actives have a fitted effect of over 35% in size; note: potency is the fitted concentration of half-maximal effect
In short: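 Cells: HepG2 stably carrying PXR-Luc. Medium held 5% charcoal-stripped FBS. Compounds in DMSO added after 5 hr plating, incubated 24 hr, then luminescence quantified with ONE-Glo.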

[14] = molecular target: Acetylcholinesterase (Homo sapiens) (UniProt P22303); test: Acetylcholinesterase (AChE) small molecule antagonists: colormetric cell-based qHTS assay (AID 1347395; calls by dose curve; note: nearly all actives have a fitted effect of over 30% in size; note: potency is the fitted concentration of half-maximal effect)
In short: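 SH-SY5Y cells, plated overnight at 37 C, were exposed to compounds for 30 min at 37 C and 5% CO2. Acetylthiocholine plus DTNB was then added, and thiocholine from endogenous AChE was quantified colorimetrically after 90 min at 37 C.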

[15] = molecular target: Thyrotropin-releasing hormone receptor (Homo sapiens) (UniProt P34981); test: qHTS assay to identify small molecule antagonists of the thyrotropin-releasing hormone receptor (TRHR) signaling pathway (AID 1346877; active = well fitted inhibition curve with a large enough effect in the repeat runs, not every such curve was filed as active; note: series mostly up to about 51 µM)
In short: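 Antagonism is measured as suppression of the calcium response to 1 nM TRH in TRHR-HEK293 cells that have been dye-loaded for 2 h at 37 °C after overnight plating. Each compound is tested at 15 concentrations in triplicate.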

[16] = molecular target: Thyrotropin-releasing hormone receptor (Homo sapiens) (UniProt P34981); test: qHTS assay to identify small molecule agonists of the thyrotropin-releasing hormone receptor (TRHR) signaling pathway (AID 1346891; calls by dose curve; note: series mostly up to about 58 µM)
In short: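 TRHR-expressing HEK293 cells were plated 18 h at 37 °C/5% CO2, loaded with calcium dye 2 h at 37 °C, then given compound in DMSO; fluorescence was read kinetically for 3 min at 1 s intervals.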

[17] = molecular target: Nuclear receptor subfamily 1 group I member 2 (Rattus norvegicus) (UniProt Q9R1A7); test: Rat pregnane X receptor (rPXR) activation by small molecules, qHTS assay (AID 1346983); settings: rPXR luciferase reporter cells, One-Glo luminescence, 24 h; max activation: hits give high values; note: nearly all actives have a fitted effect of over 20% in size
In short: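 Luminescent readout (One-Glo luciferase, 30 min room temperature) followed 24 hr compound treatment at 37 C of rPXR cells plated 2,000 per well and preincubated 5hr; qHTS format with compounds delivered in DMSO.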

[18] = molecular target: Nuclear receptor subfamily 1 group I member 2 (Homo sapiens) (UniProt O75469); test: CYP3A4 induction through human pregnane X receptor (PXR) by small molecules, qHTS assay (AID 1346984); note: nearly all actives have a fitted effect of over 40% in size
In short: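 Quantitative HTS in DPX-2 cells, i.e. HepG2 transfected with PXR response element and CYP3A4-promoter luciferase. Compounds in DMSO incubated 24hr at 37C; then P450-Glo CYP3A4 substrate, 3uM final, 3hr; One-Glo luminescence.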

[19] = molecular target: Nuclear receptor subfamily 1 group I member 2 (Homo sapiens) (UniProt O75469); test: Human pregnane X receptor (PXR) activation by small molecules, qHTS assay (AID 1346985); note: nearly all actives have a fitted effect of over 40% in size
In short: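 DPX-2 cells (HepG2 co-transfected with a PXR response element and a CYP3A4-promoter luciferase construct) were seeded at 2,000 per well, rested 5 hr at 37C, then exposed to DMSO-dissolved compounds for 24 hr. Activation was read as luciferase luminescence.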

Chain of Acetylcholinesterase (Homo sapiens) (P22303 whole entry, looked up): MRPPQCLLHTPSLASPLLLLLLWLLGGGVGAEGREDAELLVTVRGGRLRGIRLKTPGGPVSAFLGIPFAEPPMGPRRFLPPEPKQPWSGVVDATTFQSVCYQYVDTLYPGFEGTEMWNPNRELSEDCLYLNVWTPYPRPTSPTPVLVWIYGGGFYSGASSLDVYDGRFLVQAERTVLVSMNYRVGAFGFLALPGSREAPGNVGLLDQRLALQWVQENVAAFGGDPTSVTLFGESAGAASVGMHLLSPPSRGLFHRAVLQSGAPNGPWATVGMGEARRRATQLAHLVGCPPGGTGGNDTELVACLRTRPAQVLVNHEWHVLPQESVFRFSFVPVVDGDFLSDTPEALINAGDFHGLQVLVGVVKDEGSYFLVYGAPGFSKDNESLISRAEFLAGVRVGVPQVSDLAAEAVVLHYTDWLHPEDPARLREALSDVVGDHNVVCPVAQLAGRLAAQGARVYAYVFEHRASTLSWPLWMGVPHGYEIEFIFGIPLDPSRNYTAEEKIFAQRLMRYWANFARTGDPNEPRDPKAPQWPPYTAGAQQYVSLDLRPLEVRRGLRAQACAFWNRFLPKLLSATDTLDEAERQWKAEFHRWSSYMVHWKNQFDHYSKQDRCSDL
Chain of Thyrotropin-releasing hormone receptor (Homo sapiens) (P34981 whole entry, looked up): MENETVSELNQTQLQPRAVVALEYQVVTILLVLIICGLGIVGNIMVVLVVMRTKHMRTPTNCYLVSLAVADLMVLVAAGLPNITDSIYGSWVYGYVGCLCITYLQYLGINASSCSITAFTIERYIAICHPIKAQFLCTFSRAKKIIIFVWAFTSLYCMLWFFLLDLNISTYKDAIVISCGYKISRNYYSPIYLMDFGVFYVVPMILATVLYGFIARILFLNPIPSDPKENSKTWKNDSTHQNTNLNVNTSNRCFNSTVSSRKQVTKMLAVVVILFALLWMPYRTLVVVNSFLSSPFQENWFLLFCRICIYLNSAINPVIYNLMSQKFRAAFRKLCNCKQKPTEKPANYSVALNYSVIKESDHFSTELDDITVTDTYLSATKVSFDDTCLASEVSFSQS
Chain of Nuclear receptor subfamily 1 group I member 2 (Homo sapiens) (O75469 whole entry, looked up): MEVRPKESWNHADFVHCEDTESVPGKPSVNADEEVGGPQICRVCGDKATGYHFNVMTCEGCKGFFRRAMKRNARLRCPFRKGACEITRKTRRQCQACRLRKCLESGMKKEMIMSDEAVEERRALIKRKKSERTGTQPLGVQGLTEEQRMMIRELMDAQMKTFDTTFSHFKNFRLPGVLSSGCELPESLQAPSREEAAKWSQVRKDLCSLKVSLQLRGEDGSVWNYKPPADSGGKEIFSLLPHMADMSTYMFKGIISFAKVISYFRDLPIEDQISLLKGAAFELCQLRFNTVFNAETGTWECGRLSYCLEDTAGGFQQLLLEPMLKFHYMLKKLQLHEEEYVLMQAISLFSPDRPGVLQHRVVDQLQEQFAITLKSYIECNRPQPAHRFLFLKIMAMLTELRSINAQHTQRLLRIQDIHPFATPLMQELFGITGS
Chain of Progesterone receptor (Homo sapiens) (P06401 whole entry, looked up): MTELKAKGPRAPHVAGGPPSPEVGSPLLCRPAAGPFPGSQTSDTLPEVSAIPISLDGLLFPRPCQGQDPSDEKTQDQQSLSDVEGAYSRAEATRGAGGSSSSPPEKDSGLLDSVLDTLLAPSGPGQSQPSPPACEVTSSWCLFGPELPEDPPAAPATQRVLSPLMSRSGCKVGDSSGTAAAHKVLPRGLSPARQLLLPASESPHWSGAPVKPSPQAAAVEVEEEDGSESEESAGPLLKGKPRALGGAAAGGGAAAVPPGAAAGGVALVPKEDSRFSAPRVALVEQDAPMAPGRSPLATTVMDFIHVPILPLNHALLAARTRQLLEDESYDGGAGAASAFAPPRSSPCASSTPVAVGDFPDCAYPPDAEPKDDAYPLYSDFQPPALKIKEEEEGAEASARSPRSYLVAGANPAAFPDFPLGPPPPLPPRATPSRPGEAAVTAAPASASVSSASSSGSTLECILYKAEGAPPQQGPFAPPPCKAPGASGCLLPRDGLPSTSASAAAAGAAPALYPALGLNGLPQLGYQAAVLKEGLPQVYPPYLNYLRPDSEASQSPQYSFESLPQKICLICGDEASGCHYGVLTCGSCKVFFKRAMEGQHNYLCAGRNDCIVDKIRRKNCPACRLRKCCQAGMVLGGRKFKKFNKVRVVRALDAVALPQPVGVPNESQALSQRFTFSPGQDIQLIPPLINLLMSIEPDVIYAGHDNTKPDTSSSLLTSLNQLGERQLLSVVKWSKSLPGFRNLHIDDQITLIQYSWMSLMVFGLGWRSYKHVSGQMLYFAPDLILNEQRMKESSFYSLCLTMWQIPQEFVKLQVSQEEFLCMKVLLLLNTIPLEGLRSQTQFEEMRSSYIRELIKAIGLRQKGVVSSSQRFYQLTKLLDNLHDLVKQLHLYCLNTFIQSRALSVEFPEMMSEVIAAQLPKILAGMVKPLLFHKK
Chain of Nuclear receptor subfamily 1 group I member 2 (Rattus norvegicus) (Q9R1A7 whole entry, looked up): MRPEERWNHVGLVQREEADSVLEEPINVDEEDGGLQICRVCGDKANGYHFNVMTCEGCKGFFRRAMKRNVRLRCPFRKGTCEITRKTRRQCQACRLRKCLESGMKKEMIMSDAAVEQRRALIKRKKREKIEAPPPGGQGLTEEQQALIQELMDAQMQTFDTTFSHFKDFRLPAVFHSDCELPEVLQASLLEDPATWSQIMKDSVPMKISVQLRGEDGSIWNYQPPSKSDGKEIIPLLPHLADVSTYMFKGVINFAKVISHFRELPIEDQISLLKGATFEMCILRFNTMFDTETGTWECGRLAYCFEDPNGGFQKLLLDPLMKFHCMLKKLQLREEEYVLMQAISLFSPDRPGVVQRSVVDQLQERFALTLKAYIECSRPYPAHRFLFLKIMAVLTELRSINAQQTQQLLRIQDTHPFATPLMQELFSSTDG

Row | SMILES | Potency [1] | Potency [2] | Potency [3] | Potency [4] | Potency [5] | outcome [6] | outcome [7] | Potency [8] | Potency [9] | Potency [10] | Potency [11] | Potency [12] | Potency [13] | Potency [14] | outcome [15] | outcome [16] | max activation [17] [%] | Potency [18] | Potency [19]
1 | ClC(Cl)(Cl)C(Cl)(Cl)Cl | inactive | inactive | inactive | inactive | inactive | inactive | inactive | inactive | inactive | inactive | inactive | inactive | inactive | inactive |  |  |  |  | 
2 | N#CCNCC#N | inactive | inactive | inactive | inactive | inactive | inactive | inactive | inactive |  | inactive | inactive | inactive | inactive | inactive | inactive | inactive |  |  | 
3 | CS(=O)(=O)c1cc(C(F)(F)F)ccc1C(=O)c1cnoc1C1CC1 | inactive | inactive | inactive | inactive | inactive | inactive | inactive | inactive |  | inactive | inactive | inactive | inactive | inactive |  |  |  |  | 
4 | BrCCCCCCBr | inactive | inactive | inactive | inactive | inactive | inactive | inactive | inactive | inactive | inactive | inactive | inactive | inactive | 63.3 µM (active) | inactive | inactive |  |  | 
5 | ClC(Cl)C(Cl)Cl | inactive | inactive | inactive | inactive |  | inactive | inactive | inactive | inactive | inactive |  | inactive | 55 µM (active) | inactive |  |  |  |  | 
6 | CN1CCC(O)(c2ccc(F)cc2)C(C(=O)c2ccc(F)cc2)C1 (stereo unspecified) | inactive | inactive | inactive | inactive | inactive | inactive | inactive |  |  | inactive | inactive | inactive | 13.3 µM (active) | inactive | inactive | inactive | -0.751 | inactive | inactive
7 | ClC(Br)Br | inactive | inactive | inactive | inactive | inactive | inactive | inactive | inactive |  | inactive | inactive | inactive | inactive |  | inactive | inactive |  |  | 
8 | CCCCC(=O)Cl | inactive | inactive | inactive | inactive | inactive | inactive | inactive | inactive | inactive | inactive | inactive | inactive | inactive | inactive |  |  |  |  | 
9 | COC(=O)COc1ccc(Cl)cc1Cl | inactive | inactive | inactive | inactive | inactive | inactive |  | inactive |  |  | inactive | inactive | inactive | inactive | inactive | inactive |  |  | 
10 | Nc1cnn(-c2ccccc2)c(=O)c1Cl | inactive | inactive | inactive | inactive | inactive | inactive | inactive | inactive | inactive | inactive | inactive | inactive | inactive | inactive | inactive | inactive |  |  | 
11 | C=CC1CC=CCC1 (stereo unspecified) | inactive | inactive | inactive | inactive | inactive | inactive | inactive | inactive |  | inactive | inactive | inactive |  | inactive | inactive | inactive |  |  | 
12 | Nc1cc2c3c(c1)C(c1ccccc1)=N[C@@H](NC(=O)c1cccnc1)C(=O)N3CC2 | inactive | inactive | inactive | inactive | inactive | inactive | inactive | inactive |  |  | inactive | inactive | 61.1 µM (active) | inactive |  |  |  |  | 
13 | [As]#[In] | inactive | inactive | inactive | inactive | inactive | inactive | inactive | inactive | inactive | inactive | inactive | inactive | inactive | inactive | inactive | inactive |  |  | 
14 | O=[N+]([O-])c1cc(Cl)c(Cl)c(Cl)c1 | inactive | inactive | inactive | inactive | inactive | inactive | inactive | inactive | inactive | inactive | inactive | inactive | inactive | inactive | inactive | inactive |  |  | 
15 | COc1cc(OC)nc(Oc2cccc(Oc3nc(OC)cc(OC)n3)c2C(=O)O)n1 | inactive | inactive | inactive |  | inactive | inactive | inactive | inactive | inactive | inactive | inactive | inactive | inactive | inactive | inactive | inactive |  |  | 
16 | O=C(Oc1ccc(Br)cc1)N1CCN2CCC1CC2 | inactive | inactive | inactive | inactive | inactive | inactive | inactive |  | inactive | inactive | inactive | inactive | inactive | inactive | inactive | inactive |  |  | 
17 | C[C@@H]1CN(C2CCC(C#N)(c3ccc(F)cc3)CC2)CC[C@]1(C(=O)O)c1ccccc1 (stereo partly specified) | inactive | inactive | inactive | inactive |  | inactive | inactive |  |  | inactive | inactive | inactive | inactive | inactive |  |  | -1.37 | inactive | inactive
18 | COP(=S)(OC)Oc1ccc(S(N)(=O)=O)cc1 | inactive | inactive | inactive | inactive | inactive | inactive | inactive | inactive |  | inactive | inactive | inactive | inactive | inactive | inactive | inactive |  |  | 
